Data on 40 compounds can be found in PubChem BioAssay AID493169 (National Center for Advancing Translational Sciences (NCATS), 2011).

Structures are written as SMILES. Results filed as inconclusive are left out. The source made the active and inactive calls. Calls come from the whole dose curve; as a rule, active = well fitted inhibition curve with a large enough effect; inconclusive = small, poorly fitted or top-dose-only effect; inactive = flat fitted curve, though single readings scatter.
% is set by controls: 0 for no effect and ±100 for the full control effect; potency is the fitted concentration of half-maximal effect.

A short description of this test: CHOP2 Reporter Counterscreen Assay for Inhibitors of Ubiquitin-specific Protease USP2a.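 Note: activated enterokinase alone at 50 pM in a cell-free format rather than USP2a or CHOP2; nearly all actives have a fitted effect of over 55% in size.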 The conditions noted are these: purified enterokinase, fluorogenic substrate, 485/531 nm; series mostly up to 38.3 µM; activity change, negative = inhibition: at the top concentration. The gist of the method: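 Fluorescence (485/531 nm) read 10 min after adding 25nM reporter substrate to 50 pM activated EK preincubated 30 min RT with compound; Tris pH 8.0/CaCl2/CHAPS buffer. Data normalized to buffer-alone inhibition; concentration-response curves fitted.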
(In general: The purpose of a counterscreen is to sort out artefacts and off-target activity.)
As to `O=C(c1ccc([N+](=O)[O-])cc1)N(Cc1ccc(Cl)cc1)N1C(=O)CCCC1=O`, the “activity change, negative = inhibition” value is 1.6% (inactive).

On to `CCn1c2ccccc2c2nc3ccccc3nc21`, for which the “activity change, negative = inhibition” value was 2.3% (inactive).

On to `COc1ccc(-n2c(O)c(/C=N/n3cnnc3)c3ccccc3c2=O)cc1`, for which the “activity change, negative = inhibition” value was 9.52% (inactive).

For `O=C(COC(=O)c1c2c(nc3ccccc13)/C(=C/c1ccco1)CC2)NC1CCCC1`, the Potency is 2000 nM (active).

Take `O=C(NCCCN1CCCC1=O)c1cccc(N2CCCC2=O)c1`: the “activity change, negative = inhibition” value was 2.06% (inactive).

Turning to `CC1CCN(c2ccc3c(c2)S(=O)(=O)c2cccc(C(=O)NC4CC4)c2C3=O)CC1`, the “activity change, negative = inhibition” value was 8.41% (inactive).

Consider `Cc1nc(N(C)C)c2sc(=S)n(C)c2n1`, for which the “activity change, negative = inhibition” value is 0.969% (inactive).

For `Cc1ccc2nc(NCCCNC(=O)c3cnccn3)c(C#N)cc2c1`, the “activity change, negative = inhibition” value was 1.61% (inactive).

Consider `CCOc1ccc(CCn2c(-c3ccco3)nc3ccccc3c2=O)cc1OCC`, for which the “activity change, negative = inhibition” value is 4.41% (inactive).

With `N=C1C(c2nc3ccccc3c(=O)[nH]2)=C(O)CN1CCc1ccccc1`, the “activity change, negative = inhibition” value is 0.564% (inactive).

For the compound `CCCCCCCCCCOC(=O)Cn1c(COc2ccccc2)[n+](C)c2ccccc21`, the Potency is 11200 nM (active).

As for `COc1ccc(-c2nnn(CC(=O)N3CCOCC3)n2)cc1`, the “activity change, negative = inhibition” value is 2.46% (inactive).

As for `CCOc1ccc2[nH]c(=O)c(CN(CCc3ccccc3)C(=O)c3cnccn3)cc2c1`, the “activity change, negative = inhibition” value is 3.23% (inactive).

`Cc1ccc(C(=O)NCCNS(=O)(=O)c2ccccc2)cc1`: the “activity change, negative = inhibition” value is 2.62% (inactive).

For `O=C(N/C(=C/c1cccnc1)C(=O)N1CCOCC1)c1ccco1`, the “activity change, negative = inhibition” value is 0.49% (inactive).

For the compound `O=C(N/N=C1\CC(c2ccccc2)Oc2ccccc21)c1ccc(O)cc1` (stereo not given), the “activity change, negative = inhibition” value was 4.04% (inactive).

Turning to `O=C(O)CC1(CC(=O)Nc2ccc3ccccc3c2)CCCCC1`, the “activity change, negative = inhibition” value was 2.49% (inactive).

Consider `O=C(CNC(=O)C1CCCCC1)NC1=NCCS1`, for which the “activity change, negative = inhibition” value is 0.064% (inactive).

For the compound `Cc1nc(NC(C)C)c2cnn(CCc3ccccc3)c2n1`, the “activity change, negative = inhibition” value is -1.05% (inactive).

As to `COc1ccc(CCNC(=O)Cc2cc(=O)[nH]c(=O)[nH]2)cc1OC`, the “activity change, negative = inhibition” value is -0.65% (inactive).

On to `COc1cc(C(c2c(C)[nH][nH]c2=O)c2c(C)[nH][nH]c2=O)ccc1OCc1ccc([N+](=O)[O-])cc1`, for which the “activity change, negative = inhibition” value is -5.71% (inactive).

Regarding `N#Cc1c(-c2cccs2)nc(SCc2ccc(Cl)cc2)[nH]c1=O`, the “activity change, negative = inhibition” value was -21.8% (inactive).

Consider `O=C(Nc1ccccc1)Nc1snnc1C(=O)Nc1cccc(O)c1`, for which the “activity change, negative = inhibition” value was -8.36% (inactive).

In the case of `CSCCC(NC(=O)c1cc(C(C)(C)C)oc1C)C(=O)O` (stereo not given), the “activity change, negative = inhibition” value is 2.06% (inactive).

`COCCCNC(=O)C1CCN(c2nc(C)cc(C)n2)CC1`: the “activity change, negative = inhibition” value was -0.985% (inactive).

With `CCCn1c(N2CCN(Cc3cccc(C)c3)CC2)nc2c1c(=O)[nH]c(=O)n2C`, the “activity change, negative = inhibition” value is 0.66% (inactive).

On to `O=C(Nc1ccc2nc(-c3ccco3)c(-c3ccco3)nc2c1)N1CCN(c2ccccn2)CC1`, for which the Potency is 2820 nM (active).

Turning to `O=C(NC1CCCCC1)C(c1ccco1)N(C(=O)c1csnn1)c1cccc(F)c1` (stereo not given), the “activity change, negative = inhibition” value is -1.19% (inactive).

On to `Cc1cc(SCC(=O)NC2CCCCC2)nc2ccccc12`, for which the “activity change, negative = inhibition” value was 1.52% (inactive).

For `Cc1nn(C)cc1CNC(=O)c1ccc(Br)o1`, the “activity change, negative = inhibition” value was -1.24% (inactive).

Take `COc1ccc(CCn2c(O)cc3nn(-c4nc5ccccc5s4)c(=O)c-3c2C)cc1`: the Potency is 11200 nM (active).

On to `O=C(OCc1nc2ccccc2[n+]([O-])c1C(=O)c1ccccc1)c1cccs1`, for which the “activity change, negative = inhibition” value is 1.84% (inactive).

Take `Cc1ccc(S(=O)(=O)Nc2cc(C)c(O)c(S(=O)(=O)c3ccc(C)cc3)c2)cc1`: the “activity change, negative = inhibition” value was -2.45% (inactive).

Regarding `c1coc(CNC2CCCCCCC2)c1`, the “activity change, negative = inhibition” value is -5.83% (inactive).

Take `O=C(O)c1cccc(-n2cccc2/C=C2/NC(=O)N(c3ccc(Cl)cc3)C2=O)c1`: the Potency is 2000 nM (active).

Turning to `Cc1cc(C)cc(NC(=O)CSc2nc3c(c(=O)[nH]2)CN(Cc2ccc(F)cc2)CC3)c1`, the “activity change, negative = inhibition” value is -11.1% (inactive).

As for `CCOc1ccccc1C(=O)Nc1nnc(C(C)C)s1`, the “activity change, negative = inhibition” value is -0.725% (inactive).

Consider `COc1cccc(NC(=O)c2ccccc2-c2nc(-c3cccc(C)c3)no2)c1`, for which the “activity change, negative = inhibition” value is -4.15% (inactive).

In the case of `CCOc1ccc(-c2ccc(/C=C3/C(=N)N4C(C)=CSC4=NC3=O)o2)c([N+](=O)[O-])c1`, the “activity change, negative = inhibition” value is -15.5% (inactive).

For `COc1cc(C2C(C#N)=C(N)Oc3c2ccc2ccccc32)ccc1OCC(=O)Nc1cccc(C)c1` (stereo not given), the “activity change, negative = inhibition” value was 2.73% (inactive).
